About 83,000 compounds went through this panel and 20% of them were active in at least one assay; those are over-represented in the sample as a whole.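 Activity criterion: percent growth below 10, measured after cells in 96-well plates were exposed to a single compound concentration for 48 hours.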 A number with no mark means an inactive call. Active and inactive are the calls of the source.
The molecules below were run on MDA-MB-435 melanoma (assay: NCI-60 one-dose screen, 48 h (100 = growth as untreated, 0 = no growth, -100 = all killed)). Details: 10 µM.
Work on O=C1c2ccccc2C(=O)c2c1ccc(C(=O)O)c2[N+](=O)[O-] yielded a growth of 118%. CSC(=N\N=C\c1ccc(N(C)C)cc1)/N=C/N(C)C was tested, and the growth was 102%. Molecule CC(C)=CC(=O)OC(=O)C=C(C)C has a growth of 107%. Molecule O=S(=O)(O)c1ccc(Cl)c(Cl)c1 has a growth of 100%. With COC(=O)Nc1cccc(Cl)c1OC the growth was 101%. CCOC(=O)c1coc(C(=O)OCC)c1C(=O)OCC gave a growth of 108%. With COc1cc(C(=O)N/N=C/c2cccc([N+](=O)[O-])c2)cc(OC)c1OC the growth was 1.31% (active). Molecule N#CCCc1ccc(O)cc1 has a growth of 99.8%. CCOC(=O)c1ccc(NC(=S)P(=O)(c2ccccc2)c2ccccc2)cc1 was tested, and the growth was 91.1%. Clc1ccc(-c2n[nH]c3c2Cc2ccccc2-3)cc1Cl was tested, and the growth was 107%. COc1cccc(Sc2ccc([N+](=O)[O-])c3no[n+]([O-])c23)c1 showed a growth of 64.4%. CC(C)COC(=O)COC(=O)OCCOCCOC(=O)OCC(=O)OCC(C)C was tested, and the growth was 119%. Molecule CC(=O)Cc1ccc(-c2ccccc2)cc1 has a growth of 114%. With CCOc1ccc2[nH]c(=S)sc2c1 the growth was 99.3%. For CC1CC(O)C2C3(C)CCCC2(COC3=O)C12CCC1(CCOC1=O)O2 (stereo not drawn), the growth was 101%. With COc1ccc(OC)c(/C=C2\CCc3ccccc3C2=O)c1 the growth was -37.9% (active). With Oc1ccccc1-c1nnco1 the growth was 91.5%.

Each molecule was assayed on SW-620 colon in the same assay as above. Details: 10 µM.
In the case of O=C(CCl)Nc1ccc2c(c1)C(=O)c1ccc(NC(=O)CCl)cc1C2=O, the growth is reported as -61.7% (active). With N#C/C(=C\c1cc(O)c(O)c(O)c1)C(N)=O the growth was 116%. With CC(=O)OCCO the growth was 107%. For O=C(NCc1ccco1)Nc1c(Cl)cc(Cl)cc1Cl, the growth was 102%. O=C(O)CCCCNC(=O)c1ccccc1 was tested, and the growth was 107%. S=c1[nH]ccn1-c1ccccc1Cl showed a growth of 111%. CN(C)c1ccc2oc(=O)c3ccccc3c2c1 was tested, and the growth was 85.2%. Work on CCOC(=O)C(O)C(O)C(=O)OCC (stereo not drawn) yielded a growth of 101%. With O=C(O)C(Cc1ccccc1)C(=O)O the growth was 105%. For N#CCCN(CCCN1CCOCC1)CN1C(=O)c2ccccc2C1=O, the growth was 114%. Molecule CCCCCCCCO has a growth of 103%. For CC1OC(Oc2c(-c3ccc(O)c(O)c3)oc3cc(O)cc(O)c3c2=O)C(O)C(O)C1O (stereo not drawn), the growth was 99.8%. Work on CC(=Nc1ccccc1)C1=C(O)C(Cc2cccc(F)c2)NC1=O (stereo not drawn) yielded a growth of 26.8%. With CCCC(=O)c1cc(C)ccc1OC the growth was 114%. O=C(CS)Nc1ccc2ccccc2c1 showed a growth of 95.2%. In the case of CCCC1(c2ccccc2)NC(=O)NC1=O (stereo not drawn), the growth is reported as 111%. Work on CNS(=O)(=O)c1ccc(Cl)c(Cl)c1 yielded a growth of 104%. Molecule CC1CC(O)CC(C)(C)C1 (stereo not drawn) has a growth of 110%. With Cc1cc(N)c(S(=O)(=O)O)c(N)c1 the growth was 90.8%. In the case of O=C(O)C(c1ccccc1)C(O)c1ccccc1 (stereo not drawn), the growth is reported as 106%. With COC1=CC(=O)c2nc(Cl)ccc2C1=O the growth was -59.8% (active). With O=C1c2ccccc2C(=O)c2c1ccc(C(=O)O)c2[N+](=O)[O-] the growth was 102%. For CSC(=N\N=C\c1ccc(N(C)C)cc1)/N=C/N(C)C, the growth was 83.8%. CC(C)=CC(=O)OC(=O)C=C(C)C showed a growth of 110%. O=S(=O)(O)c1ccc(Cl)c(Cl)c1 was tested, and the growth was 111%. In the case of COC(=O)Nc1cccc(Cl)c1OC, the growth is reported as 71.7%. CCOC(=O)c1coc(C(=O)OCC)c1C(=O)OCC was tested, and the growth was 113%. COc1cc(C(=O)N/N=C/c2cccc([N+](=O)[O-])c2)cc(OC)c1OC was tested, and the growth was 23.8%. Work on N#CCCc1ccc(O)cc1 yielded a growth of 102%. Molecule CCOC(=O)c1ccc(NC(=S)P(=O)(c2ccccc2)c2ccccc2)cc1 has a growth of 102%. In the case of Clc1ccc(-c2n[nH]c3c2Cc2ccccc2-3)cc1Cl, the growth is reported as 111%. For COc1cccc(Sc2ccc([N+](=O)[O-])c3no[n+]([O-])c23)c1, the growth was -0.655% (active). For CC(C)COC(=O)COC(=O)OCCOCCOC(=O)OCC(=O)OCC(C)C, the growth was 108%. CC(=O)Cc1ccc(-c2ccccc2)cc1 was tested, and the growth was 108%. Molecule CCOc1ccc2[nH]c(=S)sc2c1 has a growth of 102%. For CC1CC(O)C2C3(C)CCCC2(COC3=O)C12CCC1(CCOC1=O)O2 (stereo not drawn), the growth was 102%. Work on COc1ccc(OC)c(/C=C2\CCc3ccccc3C2=O)c1 yielded a growth of 17.4%. In the case of Oc1ccccc1-c1nnco1, the growth is reported as 98.3%.

What follows are molecules tested on MCF7 breast in the same assay as above. Details: 10 µM unless noted.
In the case of O=C(CCl)Nc1ccc2c(c1)C(=O)c1ccc(NC(=O)CCl)cc1C2=O, the growth is reported as -60.7% (active). In the case of N#C/C(=C\c1cc(O)c(O)c(O)c1)C(N)=O, the growth is reported as 100%. In the case of CC(=O)OCCO, the growth is reported as 96.9%. O=C(NCc1ccco1)Nc1c(Cl)cc(Cl)cc1Cl was tested, and the growth was 92.8%. Work on O=C(O)CCCCNC(=O)c1ccccc1 yielded a growth of 101%. In the case of S=c1[nH]ccn1-c1ccccc1Cl, the growth is reported as 99.5%. For CN(C)c1ccc2oc(=O)c3ccccc3c2c1, the growth was 72.9%. In the case of CCOC(=O)C(O)C(O)C(=O)OCC (stereo not drawn), the growth is reported as 107%. O=C(O)C(Cc1ccccc1)C(=O)O was tested, and the growth was 99.8%. N#CCCN(CCCN1CCOCC1)CN1C(=O)c2ccccc2C1=O was tested, and the growth was 95.8%. Work on CCCCCCCCO yielded a growth of 91.8%. CC1OC(Oc2c(-c3ccc(O)c(O)c3)oc3cc(O)cc(O)c3c2=O)C(O)C(O)C1O (stereo not drawn) was tested, and the growth was 101%. CC(=Nc1ccccc1)C1=C(O)C(Cc2cccc(F)c2)NC1=O (stereo not drawn) gave a growth of 20.9%. CCCC(=O)c1cc(C)ccc1OC was tested, and the growth was 103%. For O=C(CS)Nc1ccc2ccccc2c1, the growth was 85.3%. CCCC1(c2ccccc2)NC(=O)NC1=O (stereo not drawn) gave a growth of 98.6%. Work on CNS(=O)(=O)c1ccc(Cl)c(Cl)c1 yielded a growth of 98%. CC1CC(O)CC(C)(C)C1 (stereo not drawn) was tested, and the growth was 101%. With Cc1cc(N)c(S(=O)(=O)O)c(N)c1 the growth was 105%. O=C(O)C(c1ccccc1)C(O)c1ccccc1 (stereo not drawn) was tested, and the growth was 95.3%. COC1=CC(=O)c2nc(Cl)ccc2C1=O was tested, and the growth was -56.8% (active). For O=C1c2ccccc2C(=O)c2c1ccc(C(=O)O)c2[N+](=O)[O-], the growth was 89.9%. CSC(=N\N=C\c1ccc(N(C)C)cc1)/N=C/N(C)C gave a growth of 97%. For CC(C)=CC(=O)OC(=O)C=C(C)C, the growth was 94.7%. Molecule O=S(=O)(O)c1ccc(Cl)c(Cl)c1 has a growth of 99.9%. Work on COC(=O)Nc1cccc(Cl)c1OC yielded a growth of 104%. CCOC(=O)c1coc(C(=O)OCC)c1C(=O)OCC showed a growth of 113%. COc1cc(C(=O)N/N=C/c2cccc([N+](=O)[O-])c2)cc(OC)c1OC showed a growth of 23.9%. With N#CCCc1ccc(O)cc1 the growth was 98.4%. In the case of CCOC(=O)c1ccc(NC(=S)P(=O)(c2ccccc2)c2ccccc2)cc1, the growth is reported as 100%. Clc1ccc(-c2n[nH]c3c2Cc2ccccc2-3)cc1Cl gave a growth of 35.4%. COc1cccc(Sc2ccc([N+](=O)[O-])c3no[n+]([O-])c23)c1 was tested, and the growth was 39%. CC(C)COC(=O)COC(=O)OCCOCCOC(=O)OCC(=O)OCC(C)C gave a growth of 98.7%. With CC(=O)Cc1ccc(-c2ccccc2)cc1 the growth was 93.3%. Work on CCOc1ccc2[nH]c(=S)sc2c1 yielded a growth of 102%. Work on CC1CC(O)C2C3(C)CCCC2(COC3=O)C12CCC1(CCOC1=O)O2 (stereo not drawn) yielded a growth of 103%. COc1ccc(OC)c(/C=C2\CCc3ccccc3C2=O)c1 was tested, and the growth was 12.1%. In the case of Oc1ccccc1-c1nnco1, the growth is reported as 102%.

Source: PubChem BioAssay (NCI)
